Hits are enriched below; roughly 4.8% of the tested compounds scored in any of these assays.
DAX1 inh-1: blocks DAX1 repression of SF-1 activated StAR promoter; HEK293T StAR-luciferase reporter, SF-1/DAX-1 repression relief; inhibition, % at 6.8 µM; actives 1.1% (n = 370,000); AID 652010;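 active means inhibition above the mean over all tested compounds plus 3 SD, cut at about 3.6% in these data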;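 further: 0% = DAX-1 cells with DMSO and 100% = cells lacking DAX-1 with DMSO; higher inhibition means more luminescence from relief of DAX-1 repression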
SMARCA2 act: activators of SMARCA2 function. MG213 cells, MMTV-luciferase reporter, dexamethasone, overnight. AID 652017. actives 1% (n = 370,000). activation, % at 9.1 µM; in the data active means activation above about 7.8%;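 further: 0% = vehicle wells and 100% = reference activator wells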
ssDAF12 agonist: activates DAF-12 receptor from parasite S. stercoralis | HEK293 ssDAF-12/GRIP1 lit1-tk-luc reporter, luminescence; % of 3 µM dafachronic acid response | activation, % at 6.8 µM | actives 1% (n = 370,000);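 active means activation above the mean over all tested compounds plus 3 SD, cut at about 0.9% in these data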;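 further: 0% = DMSO-only wells and 100% = 3 µM delta7-dafachronic acid wells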
hcDAF-12 act: activators of H. contortus DAF-12 nuclear receptor; AID 652067; activation, % at 6.8 µM; HEK293 hcDAF-12 lit1-tk-luc reporter, luminescence; 0% DMSO, 100% Δ7-dafachronic acid; actives 1.4% (n = 370,000);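 active means activation above the mean of all tested compounds plus 3 SD, cut at about 5.5% in these data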;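 further: 100% = response to 3 µM Δ7-dafachronic acid high control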
hgDAF-12 ag: agonists of H. glycines DAF-12 nuclear receptor; HEK293 GAL4-hgDAF12 UAS-luciferase reporter, agonist luminescence; normalized to butyrate control; activation, % at 6.8 µM; actives 1.8% (n = 370,000); AID 687014;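 active means activation above a cutoff set at the mean of all screened compounds plus 3 SD, cut at about 10% in these data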;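 further: 0% = DMSO wells and 100% = sodium butyrate wells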
DAX1 inh-2: NR0B1 (DAX1) inhibition. P51843. HEK293 Gal4-DAX1 luciferase reporter, luminescence. inhibition, % at 6.75 µM. actives 0.99% (n = 340,000). AID 504766;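 active means inhibition above the mean over all tested compounds plus 3 SD, cut at about 4.2% in these data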;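 further: 0% = DAX1-transfected cells with DMSO and 100% = empty-vector control cells with DMSO; inhibition shows as a rise in luminescence from relieved DAX1 repression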
Target sequence (P51843 207-470 limits assumed): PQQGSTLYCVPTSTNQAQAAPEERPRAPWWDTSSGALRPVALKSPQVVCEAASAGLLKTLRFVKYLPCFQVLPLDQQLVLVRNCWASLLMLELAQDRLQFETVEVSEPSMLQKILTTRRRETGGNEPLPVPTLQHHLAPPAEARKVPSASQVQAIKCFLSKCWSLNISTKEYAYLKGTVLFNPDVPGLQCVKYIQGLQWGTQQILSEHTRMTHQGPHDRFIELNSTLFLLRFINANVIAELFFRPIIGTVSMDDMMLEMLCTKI
* hit, by the source's call.

How did CC(C)(C)NCC(O)CON=C1c2ccccc2-c2ccccc21 (stereo not given) do in these assays?
DAX1 inh-1: 1; SMARCA2 act: 0; ssDAF12 agonist: -2; hcDAF-12 act: -1; hgDAF-12 ag: -3; DAX1 inh-2: 5.4*

How did Cc1ccc(OCCC(=O)OCC(=O)NCc2ccccc2)cc1 do in these assays?
DAX1 inh-1: 1; SMARCA2 act: -1; ssDAF12 agonist: -1; hcDAF-12 act: -2; hgDAF-12 ag: 0; DAX1 inh-2: 3

What do the screens show for `COc1ccc(OC)c(-c2nnc(SCC(=O)N3CCCC3)o2)c1`?
DAX1 inh-1: 0; SMARCA2 act: -3; ssDAF12 agonist: -1; hcDAF-12 act: -1; hgDAF-12 ag: -3; DAX1 inh-2: 4.9*

How did CCCCN1C2CCCC1CC(NC(=O)c1ccccc1Cl)C2 (stereo not given) do in these assays?
DAX1 inh-1: 0; SMARCA2 act: -1; ssDAF12 agonist: -1; hcDAF-12 act: -2; hgDAF-12 ag: 2; DAX1 inh-2: 4.7*

Results for Cc1[nH]c2ccccc2c1/C=N/Nc1nc(N2CCCCC2)nc(N2CCCCC2)n1 ?
DAX1 inh-1: 0; SMARCA2 act: 0; ssDAF12 agonist: -2; hcDAF-12 act: 1; hgDAF-12 ag: -2; DAX1 inh-2: 0

Results for O=C(CSCc1ccccc1Cl)Nc1ccc2c(c1)OCCO2 ?
DAX1 inh-1: 3; SMARCA2 act: 7; ssDAF12 agonist: -1; hcDAF-12 act: 3; hgDAF-12 ag: 11*; DAX1 inh-2: 5.8*

Results for Cc1cc(-c2nnc(CCC(=O)NCc3ccc(F)c(F)c3)o2)no1 ?
DAX1 inh-1: 0; SMARCA2 act: -1; ssDAF12 agonist: 1.9*; hcDAF-12 act: 0; hgDAF-12 ag: 3; DAX1 inh-2: 4.3*

How did CC1(C)C=Cc2cc3ccc(=O)oc3cc2O1 do in these assays?
DAX1 inh-1: 1; SMARCA2 act: 5; ssDAF12 agonist: 0; hcDAF-12 act: 2; hgDAF-12 ag: 8; DAX1 inh-2: 6.7*

How did O=C(O)c1ccc(Cl)c(S(=O)(=O)Nc2ccc3cn[nH]c3c2)c1 do in these assays?
DAX1 inh-1: 0; SMARCA2 act: -1; ssDAF12 agonist: 1; hcDAF-12 act: 4; hgDAF-12 ag: 0; DAX1 inh-2: 0

How did C#CCOCCOCCOCCNc1nc(N2CCN(C(=O)[C@H]([C@@H](C)CC)n3cc(CCCCN)nn3)CC2)nc(N2CCN(C(=O)[C@H]([C@@H](C)CC)n3cc(CCCN=C(N)N)nn3)CC2)n1 do in these assays?
DAX1 inh-1: 0; SMARCA2 act: 2; ssDAF12 agonist: -1; hcDAF-12 act: -1; hgDAF-12 ag: 1; DAX1 inh-2: 1

What do the screens show for `CC1(C)CC(=O)c2sc(NC(=O)C3COc4ccccc4O3)nc2C1` (stereo not given)?
DAX1 inh-1: 2; SMARCA2 act: 3; ssDAF12 agonist: 1.6*; hcDAF-12 act: 2; hgDAF-12 ag: 7; DAX1 inh-2: 2

What do the screens show for `c1ccc(Cn2c(-c3ccco3)nc3nc4ccccc4nc32)cc1`?
DAX1 inh-1: 2; SMARCA2 act: 6; ssDAF12 agonist: 0; hcDAF-12 act: 1; hgDAF-12 ag: 7; DAX1 inh-2: 2

How did COc1cc(/C=N/Nc2ccccn2)cc(OC)c1O do in these assays?
DAX1 inh-1: -1; SMARCA2 act: -2; ssDAF12 agonist: -1; hcDAF-12 act: 2; hgDAF-12 ag: 1; DAX1 inh-2: 0

What do the screens show for `O=C(NC1CC1)C1=C[C@H](C2CCCCC2)C[C@H](OCc2ccc(CO)cc2)O1`?
DAX1 inh-1: 0; SMARCA2 act: 0; ssDAF12 agonist: -2; hcDAF-12 act: 1; hgDAF-12 ag: 0; DAX1 inh-2: 1

How did COC(=O)Cc1ccc(NC(=S)N2CCCC(C)C2)cc1 (stereo not given) do in these assays?
DAX1 inh-1: 0; SMARCA2 act: -3; ssDAF12 agonist: -1; hcDAF-12 act: 1; hgDAF-12 ag: -1; DAX1 inh-2: -1

How did O=S1(=O)N=C(Nc2nc3c(s2)CCCC3)c2ccccc21 do in these assays?
DAX1 inh-1: 3; SMARCA2 act: 6; ssDAF12 agonist: 0; hcDAF-12 act: 5; hgDAF-12 ag: 11*; DAX1 inh-2: 1

Results for CC(C)CN(C(=O)COC(=O)CCc1nc2ccccc2s1)c1c(N)n(Cc2ccccc2)c(=O)[nH]c1=O ?
DAX1 inh-1: 3.7*; SMARCA2 act: -4; ssDAF12 agonist: -1; hcDAF-12 act: 2; hgDAF-12 ag: 1; DAX1 inh-2: 1

High-throughput results deposited in PubChem by The Scripps Research Institute Molecular Screening Center.
